Experimental data as given in PubChem BioAssay (NCATS).
Results filed as inconclusive are left out. A call without a number means that no potency is given here. Values without a mark were called inactive. Active and inactive are the calls of the source. The call rests on the fitted dose curve; in most records, active means well fitted curve in the direction sought with a large enough effect; inconclusive means small, poorly fitted or top-dose-only effect, or another doubt; inactive means no such curve, though single readings can be large; an effect the other way counts as inactive or inconclusive.

How the values were obtained:
[1] = target: Rap guanine nucleotide exchange factor 3 (Homo sapiens) (UniProt O95398); assay: Confirmatory qHTS for antagonist of cAMP-regulated guanine nucleotide exchange factor 3 (EPAC1) (AID 1645880); further: nearly all actives have a fitted effect of over 55% in size; further: potency means the concentration at half of the fitted maximal effect
Sequence of Rap guanine nucleotide exchange factor 3 (Homo sapiens) (O95398 whole entry, looked up): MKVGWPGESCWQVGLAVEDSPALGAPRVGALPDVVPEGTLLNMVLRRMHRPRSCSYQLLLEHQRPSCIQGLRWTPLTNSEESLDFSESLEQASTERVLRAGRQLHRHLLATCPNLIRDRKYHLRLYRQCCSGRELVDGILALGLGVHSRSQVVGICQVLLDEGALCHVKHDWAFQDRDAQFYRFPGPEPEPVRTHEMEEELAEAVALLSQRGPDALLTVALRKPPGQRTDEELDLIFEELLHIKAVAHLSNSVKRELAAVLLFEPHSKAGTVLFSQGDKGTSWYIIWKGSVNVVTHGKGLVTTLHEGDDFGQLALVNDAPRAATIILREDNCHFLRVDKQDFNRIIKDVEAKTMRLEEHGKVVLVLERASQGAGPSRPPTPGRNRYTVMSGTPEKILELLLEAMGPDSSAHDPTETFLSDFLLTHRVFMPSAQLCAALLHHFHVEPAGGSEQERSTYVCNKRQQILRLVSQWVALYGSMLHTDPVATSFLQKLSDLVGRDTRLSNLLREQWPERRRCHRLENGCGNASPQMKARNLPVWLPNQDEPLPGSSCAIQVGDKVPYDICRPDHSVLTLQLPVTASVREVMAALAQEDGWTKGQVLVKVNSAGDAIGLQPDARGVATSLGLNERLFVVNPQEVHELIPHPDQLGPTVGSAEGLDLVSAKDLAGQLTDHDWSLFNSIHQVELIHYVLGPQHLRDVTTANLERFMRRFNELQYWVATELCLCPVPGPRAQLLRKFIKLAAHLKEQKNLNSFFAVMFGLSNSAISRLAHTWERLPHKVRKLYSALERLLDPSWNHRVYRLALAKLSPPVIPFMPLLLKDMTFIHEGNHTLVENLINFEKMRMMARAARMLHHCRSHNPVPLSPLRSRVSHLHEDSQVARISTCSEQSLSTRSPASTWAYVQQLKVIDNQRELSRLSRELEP
In short: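 Nucleotide exchange uses 100 nM EPAC1, 250 nM RAP1B-BODIPY-GDP and 50 uM GDP, with compounds in a concentration-titration series. After 5 min at room temperature, fluorescence (480 nm ex/540 nm em) is read every 5 min for 30 min. Data are normalized to control ATA and DMSO.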

[2] = target: Rap guanine nucleotide exchange factor 3 (Homo sapiens) (UniProt O95398); assay: Confirmatory qHTS for agonist of cAMP-regulated guanine nucleotide exchange factor 3 (EPAC1) (AID 1645881); further: nearly all actives have a fitted effect of over 75% in size; further: potency means the concentration at half of the fitted maximal effect;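 on activation: EPAC1 catalysed release of BODIPY-GDP from Rap1B seen as fluorescence loss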
[3] = target: Rap guanine nucleotide exchange factor 4 (Homo sapiens) (UniProt Q8WZA2); assay: Confirmatory qHTS for agonist of cAMP-regulated guanine nucleotide exchange factor 4 (EPAC2) (AID 1645884);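 further: nucleotide exchange releases bodipy-GDP from Rap1 and this lowers its fluorescence; nearly all actives have a fitted effect of over 65% in size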; further: potency means the concentration at half of the fitted maximal effect
Sequence of Rap guanine nucleotide exchange factor 4 (Homo sapiens) (Q8WZA2 whole entry, looked up): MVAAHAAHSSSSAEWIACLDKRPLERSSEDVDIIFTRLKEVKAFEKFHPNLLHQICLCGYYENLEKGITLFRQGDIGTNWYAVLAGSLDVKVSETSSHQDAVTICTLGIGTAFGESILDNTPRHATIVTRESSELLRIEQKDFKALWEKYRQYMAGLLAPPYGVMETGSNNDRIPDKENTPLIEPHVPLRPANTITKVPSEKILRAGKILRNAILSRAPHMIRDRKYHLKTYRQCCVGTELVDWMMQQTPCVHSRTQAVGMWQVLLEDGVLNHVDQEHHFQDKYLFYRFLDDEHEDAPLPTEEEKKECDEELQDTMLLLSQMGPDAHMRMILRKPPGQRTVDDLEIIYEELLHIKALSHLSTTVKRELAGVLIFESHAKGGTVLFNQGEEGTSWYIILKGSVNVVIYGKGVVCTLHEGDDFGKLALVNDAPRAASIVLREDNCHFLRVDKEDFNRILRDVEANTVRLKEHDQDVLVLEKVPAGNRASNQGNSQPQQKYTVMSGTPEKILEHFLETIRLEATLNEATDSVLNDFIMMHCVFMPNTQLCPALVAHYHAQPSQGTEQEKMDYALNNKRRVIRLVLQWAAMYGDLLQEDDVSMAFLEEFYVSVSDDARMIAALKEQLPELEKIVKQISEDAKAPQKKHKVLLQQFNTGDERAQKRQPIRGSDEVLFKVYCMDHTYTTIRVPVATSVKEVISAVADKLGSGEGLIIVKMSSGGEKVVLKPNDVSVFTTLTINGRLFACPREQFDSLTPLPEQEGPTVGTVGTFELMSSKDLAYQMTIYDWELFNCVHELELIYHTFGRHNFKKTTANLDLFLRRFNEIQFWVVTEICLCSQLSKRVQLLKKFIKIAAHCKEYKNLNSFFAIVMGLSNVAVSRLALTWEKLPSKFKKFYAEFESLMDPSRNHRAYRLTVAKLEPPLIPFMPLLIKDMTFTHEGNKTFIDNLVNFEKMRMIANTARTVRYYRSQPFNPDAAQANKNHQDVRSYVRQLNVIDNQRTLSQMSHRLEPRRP

[4] = target: Rap guanine nucleotide exchange factor 4 (Homo sapiens) (UniProt Q8WZA2); assay: Confirmatory qHTS for antagonist of cAMP-regulated guanine nucleotide exchange factor 4 (EPAC2) (AID 1645885); further: nearly all actives have a fitted effect of over 25% in size; further: potency means the concentration at half of the fitted maximal effect
[5] = target: Rap guanine nucleotide exchange factor 3 (Homo sapiens) (UniProt O95398); assay: Counterscreen qHTS for antagonist of cAMP-regulated guanine nucleotide exchange factor 3 (EPAC1) (AID 1645888);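 further: fluorescence loss as bound BODIPY-GDP is released from Rap1B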
In short: (§1)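 Measured: fluorescence of BODIPY-GDP bound to Rap1B, which falls as exchange proceeds. Conditions include 50 uM competing GDP, 5 and 30 min reads, and a later cAMP challenge for antagonist detection.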

[6] = target: Rap guanine nucleotide exchange factor 3 (Homo sapiens) (UniProt O95398); assay: Counterscreen qHTS for agonist of cAMP-regulated guanine nucleotide exchange factor 3 (EPAC1) (AID 1645889); further: nearly all actives have a fitted effect of over 40% in size; further: potency means the concentration at half of the fitted maximal effect
In short: as §1

| SMILES | Potency [1] | Potency [2] | activation [3] | Potency [4] | activity change, negative = inhibition [5] | activation [6] | Potency [3] | Potency [5] | Potency [6] | outcome [4] |
| --- | --- | --- | --- | --- | --- | --- | --- | --- | --- | --- |
| O=C(Nc1ccc2nc(-c3ccc4nc[nH]c4c3)[nH]c2c1)c1cccs1 | inactive | inactive | 3.61% [at 17.1 µM, percent relative to cAMP agonist control] | inactive | 8.72% [at 30.8 µM] | 15.6% [at 30.8 µM] | – | – | – | – |
| CC1S/C(=N/N=C2CCC(C(C)(C)C)CC2)NC1=O (stereo not given) | inactive | inactive | -7.78% [at 17.1 µM, percent relative to cAMP agonist control] | inactive | 2.96% [at 30.8 µM] | 18.6% [at 30.8 µM] | – | – | – | – |
| CC1CCCN(CC(=O)Nc2cc(Cl)ccc2Oc2ccccc2)C1 (stereo not given) | inactive | inactive | – | inactive | – | – | inactive | inactive | inactive | – |
| C=CCc1c(C)c(C#N)c2nc3ccccc3n2c1N1CCCCC1 | inactive | inactive | – | inactive | – | – | inactive | inactive | inactive | – |
| CCC(C(=O)OC)n1c(-c2ccccc2)nc2ccccc2c1=O (stereo not given) | inactive | inactive | – | 19 µM (active) | – | – | inactive | inactive | inactive | – |
| N#CC1=C(O)C(c2ccccc2)n2c1nc(=O)c1ccccc12 (stereo not given) | inactive | inactive | 0.476% [at 17.1 µM, percent relative to cAMP agonist control] | inactive | 1.23% [at 30.8 µM] | 1.1% [at 30.8 µM] | – | – | – | – |
| C/C(=N\NC(=O)C1CC1)c1cccs1 | inactive | inactive | – | inactive | – | – | inactive | inactive | inactive | – |
| Cc1ccc(/C=C/C(=O)c2ccccc(=O)c2O)c(C)c1 | 44.7 µM (active) | inactive | 1.7% [at 17.1 µM, percent relative to cAMP agonist control] | inactive | 12.3% [at 30.8 µM] | 23.8% [at 30.8 µM] | – | – | – | – |
| CCOc1ccccc1NC(=O)COC(=O)c1ccc(S(=O)(=O)N2CCCC2)cc1 | inactive | inactive | – | inactive | – | – | inactive | inactive | inactive | – |
| O=C1O/C(=C/c2ccccc2)N=C1c1ccccc1 | inactive | inactive | – | inactive | – | – | inactive | inactive | inactive | – |
| CCc1ccc(S(=O)(=O)Nc2cc3c(cc2C)n(C)c(=O)n3C)cc1 | inactive | inactive | 6.63% [at 17.1 µM, percent relative to cAMP agonist control] | inactive | -10.1% [at 30.8 µM] | 18.2% [at 30.8 µM] | – | – | – | – |
| Cc1ccc2nc(-c3ccc(Cl)cc3)c(Cc3ccccc3C(F)(F)F)n2c1 | inactive | inactive | 10.6% [at 17.1 µM, percent relative to cAMP agonist control] | inactive | 0.28% [at 30.8 µM] | -0.77% [at 30.8 µM] | – | – | – | – |
| CCOC(=O)C1=CCN(S(=O)(=O)c2ccc(C)cc2)C1c1cccs1 (stereo not given) | inactive | inactive | 5.63% [at 17.1 µM, percent relative to cAMP agonist control] | inactive | 6.49% [at 30.8 µM] | 22.8% [at 30.8 µM] | – | – | – | – |
| COC(=O)c1cc2sc(Cl)cc2n1Cc1c(C)cc(C)cc1C | inactive | inactive | – | inactive | – | – | inactive | inactive | inactive | – |
| CCc1nnc(NS(=O)(=O)c2ccc(NC(=S)NC(=O)/C=C/c3ccccc3)cc2)s1 | 67.5 µM (active) | inactive | – | inactive | – | – | inactive | inactive | inactive | – |
| Cc1nc(=O)c(-c2ccccc2)c(C)n1CCCCCC(=O)O | inactive | inactive | 0.623% [at 17.1 µM, percent relative to cAMP agonist control] | inactive | -38.6% [at 30.8 µM] | 4.21% [at 30.8 µM] | – | – | – | – |
| Cc1ccn2cc(CNC(=O)c3cccs3)nc2c1 | inactive | inactive | – | inactive | – | – | inactive | inactive | inactive | – |
| COc1ccc(C2CC(=O)n3c(nc4ccccc43)S2)cc1OC (stereo not given) | inactive | inactive | 2.96% [at 17.1 µM, percent relative to cAMP agonist control] | inactive | 10.2% [at 30.8 µM] | 6.35% [at 30.8 µM] | – | – | – | – |
| O=C(CNC(=O)c1sc2ccccc2c1Cl)Nc1ccccc1F | inactive | inactive | 11.8% [at 17.1 µM, percent relative to cAMP agonist control] | inactive | -19.6% [at 30.8 µM] | 2.6% [at 30.8 µM] | – | – | – | – |
| Cc1cc2nc3c(=O)n(CCc4ccccc4)c(=O)[nH]c3nc2cc1N | 12.6 µM (active) | inactive | 3.45% [at 17.1 µM, percent relative to cAMP agonist control] | inactive | -6.16% [at 30.8 µM] | 15.2% [at 30.8 µM] | – | – | – | – |

| SMILES | Potency [1] | Potency [2] | activation [3] | Potency [4] | activity change, negative = inhibition [5] | activation [6] | Potency [3] | Potency [5] | Potency [6] | outcome [4] |
| --- | --- | --- | --- | --- | --- | --- | --- | --- | --- | --- |
| O=CN(CCN(C=O)CN1CCCCC1)CN1CCCCC1 | inactive | inactive | – | inactive | – | – | inactive | inactive | inactive | – |
| CCN(CC)c1ccc2cc(-c3nnc(-c4ccccc4)o3)c(=O)oc2c1 | inactive | 15.8 µM (active) | – | 4.26 µM (active) | – | – | 15.8 µM (active) | inactive | 15.8 µM (active) | – |
| Cc1ccc(S(=O)(=O)NCCC(=O)N2CC(C)OC(C)C2)cc1 (stereo not given) | inactive | inactive | – | inactive | – | – | inactive | inactive | inactive | – |
| O=C(Nc1ccc(Cl)cc1C(=O)O)c1ccc2c(c1)C(=O)N(Cc1ccco1)C2=O | 39.8 µM (active) | inactive | -2.6% [at 17.1 µM, percent relative to cAMP agonist control] | inactive | -16.1% [at 30.8 µM] | 16.2% [at 30.8 µM] | – | – | – | – |
| O=C(O)CN1C(=O)/C(=C\c2cccc(OCc3ccccc3F)c2)SC1=S | 42.6 µM (active) | inactive | – | 84.9 µM (active) | – | – | inactive | inactive | inactive | – |
| COc1ccc2nc(N3CCN(C(=O)C4CC4)CC3)sc2c1 | inactive | inactive | – | – | – | – | inactive | inactive | inactive | inactive [at 12.7 µM] |
| CC(C)OC(=O)c1c(-c2ccccc2)c(-c2ccccc2)nn(C)c1=O | inactive | inactive | – | inactive | – | – | inactive | inactive | inactive | – |
| COc1ccc(N2CCN(C(=O)c3sc4nc(-c5ccc(F)cc5)cn4c3C)CC2)cc1 | inactive | inactive | – | inactive | – | – | inactive | inactive | inactive | – |
| O=C1NC(=O)/C(=C/c2ccccn2)S1 | inactive | inactive | – | inactive | – | – | inactive | inactive | inactive | – |
| O=C(O)c1ccc(N/N=C/c2c(F)cccc2Cl)cc1 | inactive | inactive | 2.99% [at 17.1 µM, percent relative to cAMP agonist control] | inactive | -2.2% [at 30.8 µM] | 3.47% [at 30.8 µM] | – | – | – | – |
| CCCC[C@@H]1CNC(=O)C(=O)N1CCc1cccc(F)c1 | inactive | inactive | 9.22% [at 17.1 µM, percent relative to cAMP agonist control] | inactive | -3.55% [at 30.8 µM] | -0.443% [at 30.8 µM] | – | – | – | – |
| O=C(/C=C/c1ccc([N+](=O)[O-])cc1)Nc1cccc(C(=O)Nc2ccccc2C(=O)O)c1 | 22.4 µM (active) | inactive | -2.89% [at 17.1 µM, percent relative to cAMP agonist control] | inactive | 0.771% [at 30.8 µM] | 4.73% [at 30.8 µM] | – | – | – | – |
| O=C(CCNC(=O)c1ccc(Br)cc1)Nc1ccccc1N1CCOCC1 | inactive | inactive | – | inactive | – | – | inactive | inactive | inactive | – |
| O=C(N[C@@H](Cc1c[nH]c2ccccc12)C(=O)O)OCC1c2ccccc2-c2ccccc21 | inactive | inactive | – | inactive | – | – | inactive | inactive | inactive | – |
| O=C(NCCS(=O)(=O)N1CCN(c2cccc(Cl)c2)CC1)c1ccc2c(c1)OCO2 | inactive | inactive | – | inactive | – | – | inactive | inactive | inactive | – |
| C=CCn1c(CSCc2ccc(Cl)cc2Cl)nnc1SCC(=O)Nc1ccc(C(=O)O)cc1 | inactive | inactive | 0.968% [at 17.1 µM, percent relative to cAMP agonist control] | inactive | -5.41% [at 30.8 µM] | 4.51% [at 30.8 µM] | – | – | – | – |
| Cc1cc(C)c2nc(C)cc(Nc3ccc(C(=O)NCCO)cc3)c2c1 | inactive | inactive | – | inactive | – | – | inactive | inactive | inactive | – |
| COCCCn1c(=O)/c(=C\c2ccc(OC(F)F)c(OC)c2)s/c1=C(/C#N)C(N)=O | inactive | inactive | – | inactive | – | – | inactive | inactive | inactive | – |
| CC1(C)CC[C@]2(C(=O)n3ccnc3)CC[C@]3(C)[C@H](C(=O)C=C4[C@@]5(C)C=C(C#N)C(=O)C(C)(C)[C@@H]5CC[C@]43C)[C@@H]2C1 | 14.1 µM (active) | inactive | -11.4% [at 17.1 µM, percent relative to cAMP agonist control] | inactive | -3.92% [at 30.8 µM] | 18.4% [at 30.8 µM] | – | – | – | – |
| Cc1ccc(-c2csc(NC(=O)c3ccc(Br)cc3)c2C(=O)O)cc1 | 33.8 µM (active) | inactive | – | inactive | – | – | inactive | inactive | inactive | – |
